Screening results (PubChem)
HT1080-NT tox – kills 2HG-producing HT-1080-NT fibrosarcoma cells; AID 686970; Potency, µM (titrated, usually from 46.1 µM), usual class: cytotoxic; HT-1080-NT fibrosarcoma viability, CellTiter-Glo ATP luminescence, 48 h; 1.6% of 360,000 active;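 also: NT is the 2HG producing partner of a matched IDH1 knockdown line; nearly all actives have a fitted effect of over 55% in size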
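Read-out is CellTiter-Glo luminescence after 10 minutes at room temperature, following 48 hours' compound treatment of HT-1080-NT cells (750 cells/well, RPMI, 5% FBS, 37 degrees C).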
DT40 TDP1 CPT – DT40-hTDP1 cell growth loss with CPT; Potency, µM (series often up to 46.2 µM), usual class: inhibitors; chicken DT40 Tdp1-/-;hTDP1 cells + 20 nM CPT, ATP luminescence, 48 h; AID 686979; 12% of 420,000 active; also: nearly all actives have a fitted effect of over 55% in size
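Chicken DT40 Tdp1-/- cells stably complemented with human TDP1 were seeded at 400 cells/well in medium containing 20 nM camptothecin, exposed to pin-transferred compounds, and grown at 37 °C for at least 48 hr. Viability was read as ATP luminescence.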
DT40 TDP1 no CPT – qHTS for Inhibitors of human tyrosyl-DNA phosphodiesterase 1 (TDP1): qHTS in cells in absence of CPT. DT40 Tdp1-/- hTDP1 cells, no CPT, ATP luminescence, 48 h. Potency, µM (titrated, usually from 46.2 µM), most hits filed as inhibitors. 15% of 420,000 active; also: nearly all actives have a fitted effect of over 55% in size
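Chicken DT40 Tdp1-/- cells complemented with human TDP1, screened without camptothecin (DMSO vehicle only), 400 cells/well. Compounds pin-transferred, cells incubated at 37 °C for at least 48 hr. Growth read as ATP-dependent luminescence (CellTiter-Glo, 30 min at RT).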
IL1B secr inh – inflammasome signaling inhibition, IL-1 beta readout; 4.7% of 360,000 active; activity change, % at 57.5 µM; THP-1 LPS/ATP IL-1B secretion, AlphaLISA, 16 h; hits give low values; AID 743279; in the data active = activity change below about -50%; inconclusive = mostly about -30% to -49%
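Secreted IL-1B measured by AlphaLISA bead assay after 16 h compound exposure of THP-1 cells; compounds (final up to 57.5 uM) added 1 h before LPS (250 ng/mL) and ATP (1.25 mM) stimulation; lower signal means less secretion.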
HT1080 IDH1KD tx – toxicity to HT-1080 IDH1 knockdown cells (counter line). 2% of 360,000 active. HT-1080 IDH1 knockdown viability, ATP luminescence, 48 h. Potency, µM (top dose mostly 46.1 µM), hits mostly cytotoxic
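In this qHTS, HT-1080 cells depleted of IDH1 are exposed for 48 h at 37 °C to compound titrations. Toxicity is scored from CellTiter-Glo luminescence, with DMSO as full viability and medium alone as none.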
Hits are given with their value; 0 = inactive; ? = inconclusive; - = no result shown. Compounds with a hit are over-represented: about 19% of the library has one in this group of screens. Unless noted, calls follow the shape of the dose curve; as a rule, active = well fitted curve in the direction sought with a large enough effect; inconclusive = small, poorly fitted or top-dose-only effect, or another doubt; inactive = no such curve, though single readings can be large; an effect the other way counts as inactive or inconclusive.

SMILES | HT1080-NT tox | DT40 TDP1 CPT | DT40 TDP1 no CPT | IL1B secr inh | HT1080 IDH1KD tx
COc1ccc(CC(=O)OCC(=O)NC2CCCC(C)C2C)cc1OC (centres undefined) | 0 | 0 | 0 | 0 | 0
C#C[C@]1(O)CC[C@H]2[C@H]3CCC4=Cc5oncc5C[C@]4(C)[C@@H]3CC[C@]21C | - | 0 | ? | - | -
Cc1ccccc1-c1cc2nc(NCc3ccccc3)n(C)c(=O)c2s1 | ? | 9.2µM | ? | 0 | 0
Cc1ccc(S(=O)(=O)N(CC(=O)NCC2CCCO2)Cc2cccc(C)c2)cc1 (centres undefined) | 0 | 0 | 0 | 0 | 0
CC(=O)Nc1cccc(-c2ccnc3c2CC(C(=O)Nc2cccnc2)O3)c1 (centres undefined) | 0 | 0 | ? | 0 | 0
O=C(C[C@H]1C(=O)N(CCc2ccccc2)C[C@@H]1c1ccccc1)Nc1ccccc1 | 0 | 0 | ? | 0 | 0
COc1cccc(NC(=O)/C=C/c2ccccc2[N+](=O)[O-])c1 | 0 | ? | ? | 0 | 0
CCN(CC(=O)Nc1c(F)cccc1F)C(=O)CCc1nc2cc(S(=O)(=O)N3CCOCC3)ccc2n1C | 0 | 0 | 0 | 0 | 0
CC(=O)COc1cc2c(-c3cc4ccccc4o3)cc(=O)oc2cc1C | 0 | 0 | 0 | 0 | 0
COc1ccc2c(c1)[nH]c1c(=O)n(/N=C/c3ccc(OC)c(CN4CCCC4)c3)cnc12 | 0 | ? | ? | ? | 0
Cc1cc2nc(C)n(CCCNC(=O)Nc3ccc(C#N)cc3)c2cc1C | ? | ? | ? | 0 | ?
Cc1ccc(NC(=O)CS(=O)CC(=O)NC(C)CCc2ccco2)cc1Cl (centres undefined) | 0 | 0 | ? | 0 | 0
CCSc1ccccc1C(=O)N1CCN(c2ccc([N+](=O)[O-])cc2)CC1 | 0 | ? | 16µM | 0 | ?
O=C(Nc1cccc(C(F)(F)F)c1)C1CCN(S(=O)(=O)c2ccc(N3CCCC3=O)cc2)CC1 | 0 | 2.6µM | 2.1µM | 0 | 0
CCCCn1c(SCC(=O)NCCCOC)nc2c(sc3ccccc32)c1=O | - | 0 | 0 | - | -
O=C(COc1ccc(C(F)(F)F)cc1[N+](=O)[O-])Nc1cccc(C(F)(F)F)c1 | 0 | 0 | 0 | 0 | 0
CCOC(=O)C1(C)CCCN(C(=O)c2ccc(OC)cc2OC)C1 (centres undefined) | 0 | 0 | 0 | 0 | 0
O=C(NCc1cccc(C(F)(F)F)c1)c1csc([C@H]2C[C@H](O)[C@@H](CO)O2)n1 | 0 | 0 | 0 | 0 | ?
CCCn1c(NC(=O)c2ccccc2)nc2ccccc21 | 0 | ? | ? | 0 | 0
C[C@@]12C(=O)Nc3cc(F)ccc3C(=O)N1[C@H]1c3ccccc3OC[C@@H]1[C@@H]2c1ccccc1 | 0 | ? | ? | -75 | ?
CCOC(=O)CSc1n[nH]c(-c2cccnc2)n1 | 0 | 0 | 0 | -81.2 | 0
COc1ccc(CCNS(=O)(=O)c2ccc(Br)cc2)cc1OC | 0 | 0 | 0 | ? | 0
Cc1cc(C)n2nc(C(=O)OCC(=O)N(C)Cc3ccccc3)nc2n1 | 0 | 0 | 0 | 0 | 0
O=C(Nc1ccccc1)c1cccc(NC(=O)c2ccco2)c1 | 0 | 0 | 0 | 0 | 0
COc1cccc(C2C3=C(CC(C)(C)CC3=O)Nc3cc4c(cc32)OCO4)c1 (centres undefined) | 0 | 0 | 0 | ? | 0
SMILES | HT1080-NT tox | DT40 TDP1 CPT | DT40 TDP1 no CPT | IL1B secr inh | HT1080 IDH1KD tx
Cn1c(CCN2CCCCC2)nc2cc(NC(=O)COc3ccc(Cl)cc3)ccc21 | ? | ? | ? | -83 | ?
O=C(Nc1ccc(OCC(F)(F)C(F)F)c(C(F)(F)F)c1)c1ccc(Cl)cc1 | 25.9µM | 23.1µM | ? | -104.0 | 14.6µM
O=C(COc1ccccc1)N[C@@H]1c2ccccc2CC[C@@H]1O | 0 | 0 | 0 | 0 | 0
O=C(CSc1nnc(NC(=O)c2ccc(S(=O)(=O)N3CCOCC3)cc2)s1)Nc1ccccc1C(F)(F)F | 0 | 0 | ? | 0 | 0
CC(=O)c1cccc(NC(=O)C2Cc3c(-c4ccco4)ccnc3O2)c1 (centres undefined) | 0 | ? | 16µM | 0 | 0
CCCN(CCC)CCNC(=O)Cn1ncc2c([nH]c3ccc(C)cc32)c1=O | - | 0 | 0 | - | -
CCCCN(CCCC)/C(N)=N/c1nc(C)cc(C)n1 | 0 | 23µM | ? | 0 | 0
